TrxR1 substrate = is turned over as a substrate by rat TrxR1; O89049; purified TrxR1 substrate turnover, NADPH consumption readout; Potency, µM (doses to about 114 µM), for inactives: top-dose activity change, negative = substrate turnover; actives 0.01% (n = 390,000); note: potency is the fitted concentration of half-maximal effect; nearly all actives have a fitted effect of over 50% in size
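Rat TrxR1, dispensed at 90 nM, was prereduced with 400 uM NADPH (final) for 5 min at ~22 deg C, then incubated with compound 15 min before 400 uM selenite. A first-read NADPH fluorescence drop versus no-compound background flagged substrates.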
VP16 counter = inhibits Gal4-VP16 luciferase reporter, ROR gamma counter-screen; actives 3.5% (n = 310,000); Potency, µM (doses to about 53.6 µM), without a hit: at the highest dose activity, negative = inhibition, actives largely listed as inhibitors; Drosophila S2 Gal4-VP16 UAS-luciferase, luminescence, 20 h; AID 2546;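 note: Gal4-VP16 expression switched on by copper sulfate through the metallothionein promoter; potency is the fitted concentration of half-maximal effect; nearly all actives have a fitted effect of over 50% in size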
GALK inhibitor = galactokinase (human) inhibition; P51570; Purified GALK, Kinase-Glo residual ATP luminescence; Potency, µM (highest dose often 57.5 µM), for the others: at the top dose activity change, negative = inhibition, usual class: inhibitors; actives 0.007% (n = 270,000); AID 1868; note: potency is the fitted concentration of half-maximal effect
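ATP-depletion format; final 35 uM ATP, 100 uM D-galactose, 5 nM enzyme; pH 8.0 HEPES/Mg2+ buffer; 60 min RT; luminescence read 10 min after detection reagent.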
RORgamma inh = blocks mouse ROR gamma transcriptional activity; AID 2551; actives 5.4% (n = 310,000); Potency, µM (titrated, usually from 53.6 µM), for inactives: at the highest dose activity change, negative = inhibition, actives largely listed as inhibitors; Drosophila S2 Gal4-RORgamma UAS-luciferase reporter, 20 h; P51450; note: potency is the fitted concentration of half-maximal effect; nearly all actives have a fitted effect of over 60% in size
Target sequence (P51450 whole entry, looked up, the tested form may be a part): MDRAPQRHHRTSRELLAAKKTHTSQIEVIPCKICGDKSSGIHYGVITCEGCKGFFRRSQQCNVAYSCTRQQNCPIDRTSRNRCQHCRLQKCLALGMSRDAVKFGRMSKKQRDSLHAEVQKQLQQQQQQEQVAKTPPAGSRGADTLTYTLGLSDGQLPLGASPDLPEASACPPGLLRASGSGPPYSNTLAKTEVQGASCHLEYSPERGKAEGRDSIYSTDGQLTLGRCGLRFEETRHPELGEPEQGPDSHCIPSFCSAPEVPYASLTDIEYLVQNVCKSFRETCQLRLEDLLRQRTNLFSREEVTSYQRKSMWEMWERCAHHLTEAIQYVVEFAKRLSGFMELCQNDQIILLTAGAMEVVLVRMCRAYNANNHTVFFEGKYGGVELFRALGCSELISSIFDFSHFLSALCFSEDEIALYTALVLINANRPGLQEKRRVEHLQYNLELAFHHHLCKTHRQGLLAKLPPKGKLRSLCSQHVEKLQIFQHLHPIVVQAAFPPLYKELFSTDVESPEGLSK
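ROR gamma transcriptional activity was tracked as Gal4-UAS luciferase output in stably transfected Drosophila Schneider cells, with compound added 1 hr before 700 uM copper sulfate induction and a 20 hr ambient-temperature incubation.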
rTrxR1 inhibitor = inhibitors of rat thioredoxin reductase 1 | AID 588453 | actives 1% (n = 390,000) | Potency, µM (series often up to 114 µM), without a hit: top-dose activity change, negative = inhibition, usual class: inhibitors | O89049 | recombinant rTrxR1, NADPH fluorescence consumption, selenite substrate; note: potency is the fitted concentration of half-maximal effect; nearly all actives have a fitted effect of over 65% in size
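Rat TrxR1 (90 nM in the dispensed reagent) was pre-reduced with 400 uM NADPH for 5 min at room temperature, then incubated with compound for 15 min. After 400 uM selenite was added, NADPH fluorescence (Ex 340/Em 450 nm) was followed for 8 min.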
FBPA coupling cs = inhibits coupling enzyme system, counter-screen for aldolase hits. coupling enzyme system counterscreen, AmpLite Red fluorescence. actives 0.67% (n = 290,000). activity change, negative = inhibition, % at 58.2 µM, hits read low; in the data active = activity change below about -30%
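Counterscreen of the coupled detection system alone, without aldolase: glyceraldehyde-3-phosphate coupling enzymes plus AmpLite Red readout. Compounds at 57.5 uM final, 10 min RT preincubation, 20 min RT reaction, fluorescence 525/598 nm.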
* marks the source's active call; other numbers are inactive results; ? = inconclusive; . = not tested or not shown; [ ] = another dose, or the depositor's remark. Shown are actives, neighbours in structure and some others; about 5.9% of the full set was active somewhere. Unless noted, calls come from the whole dose curve; as a rule, active = well fitted curve in the direction sought with a large enough effect; inconclusive = small, poorly fitted or top-dose-only effect, or another doubt; inactive = no such curve, though single readings can be large; an effect the other way counts as inactive or inconclusive. % is set by controls: 0 for no effect and ±100 for the full control effect.

SMILES	TrxR1 substrate	VP16 counter	GALK inhibitor	RORgamma inh	rTrxR1 inhibitor	FBPA coupling cs
O=c1[nH]c2cc3c(cc2cc1CN(CCCO)Cc1nnnn1Cc1ccc(F)cc1)OCO3	29.4%[57.1 µM]	-7.6%	-0.7%	8.1%	1.9%[57.1 µM]	1.7
Oc1ccc(Br)cc1/C=N/n1c(COc2ccccc2)n[nH]c1=S	-1.7%	?	-1.0%	10µM*	0.6%	8.1
O=C(/C=C/c1ccc(F)cc1)NC(=S)NC1CCCCC1	2.1%	-5.3%	2.1%	?	7.6%	-5.9
Cc1cc(C)n(CC2CC(=O)N(c3ccc(C)c(Cl)c3)C2=O)n1 (stereo not given)	2.4%	-5.4%	1.4%	22.9%	-6.3%	1.3
O=C(Cl)CCCCCCCC(=O)Cl	.	1.2%	.	-2.7%	.	-2.6
COc1cccc(-c2nc3n(n2)C(c2cccs2)C(C(=O)Nc2cccnc2)=C(C)N3)c1 (stereo not given)	6.2%[57.1 µM]	-4.0%	-3.3%	23.6%	7.6%[57.1 µM]	0.0
CCc1ccc(/C=N/NC(=O)c2cc(C3CC3)nc3ccccc23)s1	0.0%	1.78µM*	-0.4%	1.26µM*	4.4%	-0.1
COc1ccc2c(-c3ccccc3)cc(SCC(=O)NC3CCS(=O)(=O)C3)nc2c1 (stereo not given)	7.6%	-5.8%	-0.8%	11.2µM*	18.4%	4.3
FC(F)(F)c1cnc(C(c2ccccc2)c2ncn[nH]2)c(Cl)c1 (stereo not given)	-4.5%	6.9%	0.3%	-5.2%	1.4%	-3.7
O=c1[nH]c(CSc2nnc(COc3ccccc3)n2-c2ccccc2)nc2ccccc12	4.9%	?	-2.1%	12.6µM*	-10.0%	-2.8
O=C(CSc1nnc(-c2ccc(F)cc2)o1)Nc1ccccc1N1CCOCC1	6.6%	.	.	.	20.0%	.
O=C(CNC(=S)NC(=O)C1CCCCC1)c1ccccc1	0.4%	?	2.6%	7.94µM*	20.1%	3.4
CC(C)(C)SC(C(=O)N1CCOCC1)c1ccc(Br)cc1 (stereo not given)	1.2%[57.1 µM]	4.1%	-3.2%	5.1%	2.3%[57.1 µM]	0.3
CCOC(=O)N1C/C(=C\c2ccccc2)C(=O)/C(=C/c2ccccc2)C1	-6.3%	?	-15.5%	17.8µM*	8.4%[2.29 µM]	-0.8
Fc1ccc(-c2nnc(CSc3nnc4ccccn34)o2)cc1	3.2%	2.5%	0.5%	11.0%[10 µM]	5.5%	2.8
CC(C)c1ccc(NC(=O)CN2C(=O)NC(C)(C3CC3)C2=O)cc1 (stereo not given)	-1.6%	.	.	.	2.0%	.
CCN1CCOC(=O)C1CC(=O)Nc1cc(Cl)ccc1OC (stereo not given)	7.3%	.	.	.	11.2µM*	.
C=C(C)CNC(=S)N/N=C(\C)c1ccc(-n2ccnc2)cc1	-15.1%	7.94µM*	0.9%	6.31µM*	-15.0%	3.3
O=c1[nH]c(N/N=C\c2ccc(F)cc2)nc2ccccc12	4.5%[57.1 µM]	-25.1%	-1.2%	10µM*	5.9%[57.1 µM]	0.6
CC(C)C(NS(=O)(=O)c1cccc2nsnc12)C(=O)Nc1nc2ccc(Cl)cc2s1 (stereo not given)	-7.2%	?	1.8%	22.4µM*	-6.4%	5.6
Cc1cnn(CCC(=O)NNC(=S)Nc2cccc(Cl)c2)c1	5.9%	?	-2.5%	0.355µM*	-15.4%	.
NC(=O)CCSC(=S)N1CCOCC1	9.8%	-18.8%	7.8%	-1.1%	24.9%	8.3
Cc1nc([N+](=O)[O-])cn1CC(=O)c1ccc(Br)cc1	3.7%	.	.	.	9.1%	.
COc1cnc(-c2ccccn2)nc1Oc1cccc(Cl)c1	3.1%	15.8µM*	-0.3%	2.82µM*	6.2%	-0.4
Cc1ccc(C(C)(C)C)c(SCC(=O)Nc2nnc(C)s2)c1	8.7%[57.1 µM]	-17.3%	1.0%	7.08µM*	7.6%[57.1 µM]	-3.3
SMILES	TrxR1 substrate	VP16 counter	GALK inhibitor	RORgamma inh	rTrxR1 inhibitor	FBPA coupling cs
COc1ccc(CCNC(=O)c2nn(C)cc2Cl)cc1	-3.3%	5.4%	1.7%	-11.7%	23.6%	2.8
Fc1ccc(CN2CCCN(C(=S)Nc3ccc(F)cc3)CC2)cc1	3.2%[57.1 µM]	6.2%	-0.8%	-23.3%	26.2%[57.1 µM]	-0.9
O=C(Nc1ccc(F)c(Cl)c1)C1CC(=O)n2c(nc3ccccc32)N1 (stereo not given)	?	?	-0.3%	3.55µM*	-10.4%	5.1
Cc1ccc(CCNC(=O)C(NS(=O)(=O)c2ccc3c(c2)oc(=O)n3C)C(C)C)cc1 (stereo not given)	-4.7%	.	.	.	5.5%	.
CCOC(=O)N1CCN(C2=C(NS(=O)(=O)c3ccc(NC(C)=O)cc3)C(=O)c3ccccc3C2=O)CC1	3.5%	-20.9%	-1.8%	-34.5%	?	.
CC(C)(C)CC(C)(C)N1CNC(=S)NC1	10.8%[2.29 µM]	?	-1.5%	10µM*	20.2%[2.29 µM]	1.0
C[C@H](NC(=O)c1nc[nH]c1C(=O)N[C@@H](C)C(=O)OCc1ccccc1)C(=O)OCc1ccccc1	-2.1%	?	.	12.6µM*	16.5%	0.0
COc1cccc(NC(=S)NCc2cccs2)c1	-7.2%[57.1 µM]	?	2.5%	10µM*	10.5%[57.1 µM]	-0.7
CN1CCN(C(c2cccnc2)c2ccc3cccnc3c2O)CC1 (stereo not given)	7.7%	-4.7%	-2.9%	1.9%	5.01µM*	-2.3
CC(=O)NC(C)c1nc2ccccc2n1CC(=O)NC(C)CCc1ccccc1 (stereo not given)	-4.0%	-2.5%	-1.9%	12.6µM*	12.1%	3.6
COc1cccc(C2CC(c3cccs3)=NN2C(=S)Nc2ccccc2)c1OC (stereo not given)	-2.5%	1.6%	-0.9%	8.91µM*	-2.9%	-0.6
CC1CN(S(=O)(=O)c2ccc(C(=O)Nc3nnc(-c4ccccn4)o3)cc2)CC(C)O1 (stereo not given)	-15.1%	?	-2.3%	?	-14.4%	9.5
CCOc1ccccc1C(=O)N/N=C/c1c[nH]c2ccccc12	8.3%[57.1 µM]	?	-1.4%	15.8µM*	13.7%[57.1 µM]	0.8
CC(C)(C)c1cc[n+](/C(C(=S)NC2CC2)=C(/[O-])c2ccc(Cl)s2)cc1	-7.1%	-20.3%	0.9%	?	-9.1%	-43.9*
O=C(/C=C/c1cccnc1)c1ccc(O)cc1	3.9%	-87.8%	-3.7%	12.6µM*	-11.3%	0.3
CN1/C(=C\C(=O)C[n+]2ccc3ccccc3c2)C(C)(C)c2ccccc21	-6.5%[57.1 µM]	?	9.7%	-41.1%	-8.0%[57.1 µM]	-2.1
c1ccc(C2OC3c4cccc5cccc(c45)C3N2c2ccccc2)cc1 (stereo not given)	-7.9%	4.2%	-0.4%	22.4%	-16.3%	8.2
CN1CCN(CCCNC(=O)c2cnn(-c3ccccc3)c2-n2cccc2)CC1	-0.6%	.	.	.	-9.3%	.
CC(C)OC(=O)c1cn(-c2ccccc2)nc1-c1ccc2c(c1)OCCO2	-3.0%	2.7%	-0.3%	-13.9%	-4.8%	-6.3
CCCCC(=O)NC(c1ccc(N(C)C)cc1)c1ccc2cccnc2c1O (stereo not given)	-7.6%	3.16µM*	-5.2%	5.01µM*	-16.7%	-1.5
Cc1cccc(NC(=S)N/N=C/C(C)c2ccccc2)c1C (stereo not given)	-2.7%[57.1 µM]	7.94µM*	1.4%	1.26µM*	-22.0%[57.1 µM]	-1.5
CN(C)c1ccc(/C=C(/NC(=O)c2ccccc2)C(=O)N2CCCC2)cc1	-17.3%	5.2%	0.9%	12.6%	26.8%[57.1 µM]	0.7
